Data taken from the supplement of paper PMC3334620.
Over roughly 33,000 sequences, “E-score (-0.5 to 0.5)” has its median near -0.013; the highest 2% begin near 0.3. The list comes from a sample in which the highest values are over-represented; it also holds similar and randomly drawn sequences.

The sequences below were run against T1, Msn1 (UniProt P22148) (assay: PBM E-score (8-mer binding enrichment) (E-score (-0.5 to 0.5)); higher = stronger / more preferred TF binding). Conditions: protein concentration: 200 nM; construct: GST-full length.
T1 sequence: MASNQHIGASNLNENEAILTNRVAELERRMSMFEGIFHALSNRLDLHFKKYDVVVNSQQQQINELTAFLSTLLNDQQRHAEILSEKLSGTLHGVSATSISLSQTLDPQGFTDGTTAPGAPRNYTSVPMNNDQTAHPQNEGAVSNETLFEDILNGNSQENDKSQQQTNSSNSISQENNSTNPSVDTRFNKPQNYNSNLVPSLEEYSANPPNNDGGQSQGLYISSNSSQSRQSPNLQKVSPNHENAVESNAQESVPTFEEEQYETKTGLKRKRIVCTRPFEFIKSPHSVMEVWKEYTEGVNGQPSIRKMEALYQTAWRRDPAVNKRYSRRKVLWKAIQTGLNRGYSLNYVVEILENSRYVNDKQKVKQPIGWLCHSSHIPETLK
Summary of the method: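 Detection of bound protein used fluorescent anti-GST, with scans normalised by masliner. The proteins were GST-tagged yeast transcription factors applied at about 100-200 nM to universal all-10-mer Agilent arrays made double-stranded by primer extension. Each ungapped eight-base word, pooled with its reverse complement, was scored with an E-score from the Universal PBM Analysis Suite.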

Sequence | PBM E-score
CCGCTTCC | -0.183
TCGGACGA | 0.199
AAGGACGG | -0.145
AGGGGGCC | -0.412
ATTATGTC | 0.367
CTGTCACC | -0.0649
CAGAAGTA | 0.104
CCGCTAAG | 0.0391
AATGACAA | 0.29
AGCGAACG | -0.274
ATTGTCTG | 0.34
GACATAGA | 0.36
ACATTTTG | 0.34
CGTTTGTA | 0.189
AAAATGGG | 0.182
ATTAATTA | 0.0938
GCGCGATA | 0.119
CCGCTCGA | -0.143
GATGTCAC | 0.26
GATTGCAC | 0.0495
ATGTCATC | 0.341
TATGACAA | 0.408

Sequence | PBM E-score
CATAGACC | -0.0541
CATGGACA | 0.47
GCGCGCGA | 0.0948
AGACATGA | 0.226
ATCGTGCC | 0.0402
CCTTGCGA | 0.028
ATTGTTTG | 0.202
CCATATTA | 0.21
GCCGGTAA | 0.146
ACAAATGT | 0.446
GCATGGAC | 0.268
AATGTAAT | 0.193
CACATGTC | 0.431
CTTGTCGA | 0.0891
CTGTCCTC | 0.197
ATCTTGCA | 0.0688
ATTTGTAG | 0.162
CGTGTCCA | 0.424
AAAGGACC | -0.105
GCCGACCA | 0.0498
ACGGGACT | 0.0899
ATTTCCTG | 0.206

Sequence | PBM E-score
CACAATCC | 0.119
AGAAATGG | -0.076
ATTCGTCC | 0.323
GCTGCTCC | -0.218
ACGTCCGC | 0.14
CGTTGTGC | 0.114
CGTAGCTA | -0.123
CAATGACA | 0.298
AATAATAA | 0.132
CTTATGAC | 0.233
GACTGCAA | -0.16
ATGACAGC | 0.149
GCCTTCCA | -0.367
GTTTAGCA | 0.0757
GCACATGA | -0.0829
GTTGGATA | 0.0207
GCAAGGAA | -0.122
CACAAGGA | 0.0619
AGTTGTCC | 0.441
AGCGCATA | 0.034
CTCCGGAA | 0.0926
TGGTACAA | 0.386

Sequence | PBM E-score
AACAATTA | 0.165
AGACATGC | 0.21
AAGGGGAC | 0.101
AAGCGCTT | 0.312
GCTGAACA | 0.00499
AGAGAGAC | -0.0618
CCATGAAG | 0.0685
GTACGAAC | 0.311
AAAACCTG | 0.0428
ATATTTTC | 0.226
GCAGTAGC | -0.289
AGAAATCC | -0.0711
CGAATAAA | 0.309
ACACATTG | 0.171
TGAGACCA | -0.0631
AATCGAAT | 0.047
ACCAGCCG | -0.0866
GACGCCAA | -0.157
TCACGACA | 0.322
AAAAGACA | 0.342
